According to PubChem BioAssay (EPA / NIEHS):
The source made the active and inactive calls. The calls were made as follows: active = hit-call score of the fitted dose curve at least 0.9, where 1 is the maximum; inconclusive = response in the unintended direction; inactive = score below 0.9.

Experiment: Tanguay_ZF_120hpf_ActivityScore_legacy: (Legacy) Oregon State University Tanguay Lab 120 Hour Post-fertilization zebrafish Assay Score for Activity (AID 2283742);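 as to AC50: static exposure from 6 hpf until 120 hpf at 28 °C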
Procedure: Tanguay_ZF_120hpf_legacy is a whole embryo, multiplexed endpoint assay using zebrafish larvae exposed for 120 hours post fertilization on a 96-well plate.Tanguay_ZF_120hpf_ActivityScore_legacy is one of one assay component(s) measured or calculated from the Tanguay_ZF_120hpf_legacy assay. It is designed to make measurements of developmental malformations and mortality as detected with brightfield microscopy and combines scoring from 18 other assay components measuring more specific morphologies.Data from the assay component Tanguay_ZF_120hpf_ActivityScore_legacy was analyzed into 1 assay endpoints. This assay endpoint, Tanguay_ZF_120hpf_ActivityScore_legacy, was analyzed in the positive analysis fitting direction relative to DMSO as the negative control and baseline of activity. Using a type of morphology reporter, gain-of-signal activity can be used to understand changes in developmentals as they relate to the whole embryo. To generalize the intended target to other relatable targets, this assay endpoint is annotated to the zebrafish development intended target family, where the subfamily is embryonic morphogenesis and mortality.
Zebrafish husbandry: Tropical 5D wild-type adult zebrafish were housed in at an approximate density of 1000 per 100 gallon tank at the Sinnhuber Aquatic Research Laboratory, Oregon State University, Corvallis, OR. Each tank was kept at standard laboratory conditions of 28C on a 14-h light/10-h dark photoperiod in fish water consisting of reverse osmosis water supplemented with a commercially available salt (Instant Ocean). Spawning funnels were placed into the tanks the night prior, and embryos were collected and staged. To increase bioavailability, the chorion was enzymatically removed using pronase (63.6mg/ml, >/= 3.5U/mg, Sigma-Aldrich: P5147) at 4 hours post fertilization (hpf) using a custom automated dechorionator.Chemical exposures: Six hpf dechorionated embryos were placed 1 embryo per well in a 96-well plate prefilled with 90 ul of EM using automated embryo placement systems (AEPS). Ten microliters of each row of dilution plate 2 was added to 2 exposure plates. The final DMSO concentration used was 0.64% (vol/vol). Thirty-two embryos were also exposed to 5uM trimethyltin chloride (positive control). Plates were sealed to prevent evaporation and foil covered to reduce light exposure and kept in a 28C incubator. Embryos were statically exposed until 120 hpf. At 24 hpf, embryos were assessed for photomotor response using a custom photomotor response analysis tool (PRAT) and for developmental toxicity endpoints (MO24: mortality at 24 hpf, DP: developmental progression, SM: spontaneous movement, and NC: notochord distortion). At 120 hpf, locomotor activity was measured using Viewpoint Zebralab and assessed for 18 endpoints. Zebrafish acquisition and analysis program (ZAAP), a custom program designed to inventory, acquire, and manage zebrafish data, was used to collect developmental endpoints as either present or absent (i.e., binary responses were recorded). If mortality occurred for an embryo (at either 24 or 120 hpf), the non-mortality endpoints were not measured.

Which outcome does the source give for `CCCCCCCCCCCCCO` here?
Its outcome is “inactive”.

With `CCCCCCCCCCO` as the molecule, how does the outcome read?
Its outcome is “inactive”.

For `O=c1c(O)c(-c2ccc(O)c(O)c2)oc2cc(O)cc(O)c12`, which outcome is on record?
Its outcome is “inactive”.

For `Cc1ccccc1Cl`, which outcome is on record?
The outcome was “inactive”.

With `CC(=O)C(C)=CC1C(C)=CCCC1(C)C` (stereo not given) as the molecule, how does the outcome read?
The outcome was “inactive”.

Which outcome does the source give for `NC(=O)Cn1c(=O)cc(CCN2CCN(c3nccc4sccc34)CC2)c2ccc(F)cc21` here?
Its outcome is “inactive”.

With `O=C(O)CCCCC(=O)O` as the molecule, how does the outcome read?
The outcome was “inactive”.

With `CN[C@H]1CC[C@@H](c2ccc(Cl)c(Cl)c2)c2ccc(S(N)(=O)=O)cc21` as the molecule, how does the outcome read?
Its outcome is “inactive”.

Which outcome does the source give for `Cc1nc(C)nc(N2C[C@@H](C)N(c3ccnc([C@@H](C)O)n3)[C@@H](C)C2)n1` here?
The outcome was “inactive”.

Which outcome does the source give for `C[C@]12C=CC(=O)C=C1CC[C@@H]1[C@@H]2C(=O)C[C@@]2(C)[C@H]1CC[C@]2(O)C(=O)CO` here?
The outcome was “inactive”.

With `Cc1ccc(N(C)C)cc1` as the molecule, how does the outcome read?
Its outcome is “inactive”.

Which outcome does the source give for `CC1=C(/C=C/C(C)=C/C=C/C(C)=C/CO)C(C)(C)CCC1` here?
The outcome was “inactive”.

For `Cc1cc(NC(=O)C(=O)O)cc(C)c1Oc1ccc(O)c2c1CCC2`, which AC50 is on record?
The AC50 was 0.216 µM (active).

For `Nc1ccc(S(=O)(=O)c2ccc(N)cc2)cc1`, which outcome is on record?
Its outcome is “inactive”.

Which outcome does the source give for `O=c1[nH]cc(F)c(=O)[nH]1` here?
Its outcome is “inactive”.

Which outcome does the source give for `Oc1ccc2c(c1)OC[C@@H](N1CCC(O)(c3ccc(F)cc3)CC1)[C@H]2O` here?
The outcome was “inactive”.

For `Cc1ccc(C)c(C)c1`, which outcome is on record?
Its outcome is “inactive”.

For `CCc1c(C(=O)NN2CCCCC2)nn(-c2ccc(Cl)cc2Cl)c1-c1ccc(Br)cc1`, which AC50 is on record?
Its AC50 is 39.9 µM (active).

With `Cc1oc(-c2ccccc2)nc1CCOc1cccc2c1ccn2CCC(=O)O` as the molecule, how does the outcome read?
The outcome was “inactive”.

With `COc1cc(-c2nc(NC(=O)c3cc4cc(C)cc(C)c4n3CC(=O)O)sc2CCC2CCCCC2)c(OC)cc1Cl` as the molecule, how does the outcome read?
The outcome was “inactive”.

With `Cc1c(C(=O)O)c(O)cc2c1C(=O)c1c(O)c([C@@H]3O[C@H](CO)[C@@H](O)[C@H](O)[C@H]3O)c(O)c(O)c1C2=O` as the molecule, how does the outcome read?
The outcome was “inactive”.

For `Clc1cc(Cl)c(Cl)cc1Cl`, which outcome is on record?
The outcome was “inactive”.

For `Cc1ccc(C)c(O)c1C`, which outcome is on record?
The outcome was “inactive”.

For `CCCCCCCCCCC`, which outcome is on record?
The outcome was “inactive”.

With `O=C(OCCCCCOC(=O)c1ccccc1)c1ccccc1` as the molecule, how does the outcome read?
Its outcome is “inactive”.

Which outcome does the source give for `C[Si]1(C)O[Si](C)(C)O[Si](C)(C)O[Si](C)(C)O1` here?
The outcome was “inactive”.

Which outcome does the source give for `CC1(C)CC(N=C=O)CC(C)(CN=C=O)C1` (stereo not given) here?
Its outcome is “inactive”.

Which outcome does the source give for `CN1CCN(Cc2cc(-c3ccc4[nH]c(=O)oc4c3)co2)[C@@H](c2ccc(F)cc2)C1` here?
Its outcome is “inactive”.

For `Nc1nc(N)c2nc(CNc3ccc(C(=O)N[C@@H](CCC(=O)O)C(=O)O)cc3)cnc2n1`, which outcome is on record?
The outcome was “inactive”.

With `CC(=O)Oc1ccccc1C(=O)O` as the molecule, how does the outcome read?
The outcome was “inactive”.

Which outcome does the source give for `CNC(=O)[C@H]1O[C@@H](n2cnc3c(NCc4cc(Cl)ccc4OCc4cc(C)no4)ncnc32)[C@H](O)[C@@H]1N` here?
The outcome was “inactive”.

With `CC(C)(C)c1cc(O)c(C(C)(C)C)cc1O` as the molecule, how does the AC50 read?
The AC50 was 40.5 µM (active).

With `Nc1ccc2c(c1)C(=O)c1ccccc1C2=O` as the molecule, how does the outcome read?
The outcome was “inactive”.

Which outcome does the source give for `CCCCc1ccc2c(n1)[C@@H](c1ccc(OC)cc1C[C@H](C)C(=O)O)[C@H](C(=O)O)[C@H]2c1ccc2c(c1)OCO2` here?
The outcome was “inactive”.

For `CCNc1cccc(C)c1`, which outcome is on record?
Its outcome is “inactive”.

With `NS(=O)(=O)c1cc2c(cc1Cl)NCNS2(=O)=O` as the molecule, how does the outcome read?
The outcome was “inactive”.

Which outcome does the source give for `OC[C@@H](O)[C@@H](O)[C@H](O)[C@H](O)CO` here?
The outcome was “inactive”.

Which outcome does the source give for `Cc1cc(=O)[nH]c(=S)[nH]1` here?
Its outcome is “inactive”.

For `C=CCc1ccc(O)c(OC)c1`, which outcome is on record?
Its outcome is “inactive”.

Which outcome does the source give for `CC(C)c1ccc(C(=O)N=C(N)N)cc1S(C)(=O)=O` here?
The outcome was “inactive”.
